The values below come from PubChem BioAssay (NCI).

Where “and” joins values, the source holds several entries; their conditions need not be identical. Equal values may be shown once. Compounds without any hit were thinned out: in the full panel of roughly 83,000, 20% have a hit.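 Treatment: one concentration, 48 hours, 96-well format. Scoring: percent growth, with anything below 10 considered active.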 Calls of active or inactive are those of the source.

Test systems include HT29 colon; SNB-75 CNS; U251 CNS; PC-3 prostate; SK-MEL-5 melanoma; UACC-62 melanoma; LOX IMVI melanoma; SN12C renal; UO-31 renal; TK-10 renal; ACHN renal; CAKI-1 renal; A498 renal; CCRF-CEM leukemia; MOLT-4 leukemia.
Common to all, as to assay: NCI-60 one-dose screen, 48 h (100 = growth as untreated, 0 = no growth, -100 = all killed)
Another assay deals with SNB-19 CNS. Conditions: 10 µM unless noted.
In the next assay the test system is SK-MEL-28 melanoma. The note with it: 10 µM unless noted.
In a further assay the test system is SK-MEL-2 melanoma. Conditions: 10 µM unless noted.
A further assay relates to EKVX NSCLC. The note with it: 10 µM unless noted.

On to `O=C(O)C#Cc1ccc(Cl)cc1`, for which the growth is 98.1% (inactive) in the assay with HT29 colon (10 µM unless noted); 85.6% (inactive) in the assay on SNB-75 CNS (10 µM unless noted); 99.8% (inactive) in the assay on SNB-19 CNS; 93.8% (inactive) in the assay with U251 CNS (10 µM unless noted); 92% (inactive) with PC-3 prostate (10 µM unless noted); 96.1% (inactive) with SK-MEL-5 melanoma (10 µM unless noted). Also, the growth was 95.7% (inactive) in the assay on UACC-62 melanoma (10 µM unless noted); 91.5% (inactive) in the assay on LOX IMVI melanoma (10 µM unless noted); 107% (inactive) in the assay on SK-MEL-28 melanoma; 98.4% (inactive) with SK-MEL-2 melanoma; 104% (inactive) with EKVX NSCLC; 98.4% (inactive) with SN12C renal (10 µM unless noted). Moreover, the growth in the assay with UO-31 renal (10 µM unless noted) was 95.6% (inactive); in the assay with TK-10 renal (10 µM unless noted), 109% (inactive); in the assay with ACHN renal (10 µM unless noted) it was 103% (inactive); in the assay on CAKI-1 renal (10 µM unless noted), 95.4% (inactive); with A498 renal (10 µM unless noted), 73.1% (inactive); with CCRF-CEM leukemia (10 µM unless noted) it was 103% (inactive). In addition, in the assay on MOLT-4 leukemia (10 µM unless noted), the growth was 87.5% (inactive).
Consider `Nc1ccccc1SC1CC(=O)N(c2ccc(I)cc2)C1=O` (stereo not drawn), for which the growth is 93.3% (inactive) with HT29 colon (10 µM unless noted); 79.8% (inactive) in the assay on SNB-75 CNS (10 µM unless noted); 96% (inactive) in the assay on SNB-19 CNS; 88.4% (inactive) with U251 CNS (10 µM unless noted); 94.2% (inactive) with PC-3 prostate (10 µM unless noted); 87.9% (inactive) in the assay on SK-MEL-5 melanoma (10 µM unless noted). Besides, the growth was 82.7% (inactive) with UACC-62 melanoma (10 µM unless noted); 76.4% (inactive) in the assay with LOX IMVI melanoma (10 µM unless noted); 90.8% (inactive) in the assay on SK-MEL-28 melanoma; 86.9% (inactive) with SK-MEL-2 melanoma; 91.8% (inactive) in the assay on SN12C renal (10 µM unless noted); 86.8% (inactive) in the assay with UO-31 renal (10 µM unless noted). Also, the growth is 106% (inactive) with TK-10 renal (10 µM unless noted); 81.7% (inactive) with CAKI-1 renal (10 µM unless noted); 108% (inactive) in the assay on A498 renal (10 µM unless noted); 89.7% (inactive) with CCRF-CEM leukemia (10 µM unless noted); 81.5% (inactive) with MOLT-4 leukemia (10 µM unless noted).
On to `COc1cc(NCCCCCNC(C)C)c2ncccc2c1`, for which the growth was 85.9% (inactive) and 67.1% (inactive) in the assay on HT29 colon (10 µM unless noted); 84.2% (inactive) and 73.7% (inactive) with SNB-75 CNS (10 µM unless noted); 96.1% (inactive) and 81.2% (inactive) in the assay with SNB-19 CNS; 86.3% (inactive) and 89.1% (inactive) in the assay on PC-3 prostate (10 µM unless noted); 98.4% (inactive) and 99% (inactive) with SK-MEL-5 melanoma (10 µM unless noted); 83.7% (inactive) in the assay on UACC-62 melanoma (10 µM unless noted). Besides, the growth was 87.3% (inactive) and 82.5% (inactive) in the assay on LOX IMVI melanoma (10 µM unless noted); 98.5% (inactive) and 98.7% (inactive) in the assay on SK-MEL-28 melanoma; 93.1% (inactive) and 66.7% (inactive) in the assay on SK-MEL-2 melanoma; 95.5% (inactive) and 105% (inactive) in the assay with EKVX NSCLC; 93.5% (inactive) and 83.6% (inactive) in the assay with SN12C renal (10 µM unless noted); 59.7% (inactive) and 45.4% (inactive) with UO-31 renal (10 µM unless noted). Moreover, the growth with TK-10 renal (10 µM unless noted) was 91.9% (inactive) and 90.1% (inactive); in the assay with ACHN renal (10 µM unless noted) it was 100% (inactive) and 90.5% (inactive); in the assay with CAKI-1 renal (10 µM unless noted) it was 91.6% (inactive) and 92.5% (inactive); in the assay on A498 renal (10 µM unless noted), 77.2% (inactive); in the assay with CCRF-CEM leukemia (10 µM unless noted) it was 106% (inactive) and 117% (inactive); in the assay with MOLT-4 leukemia (10 µM unless noted), 104% (inactive) and 88% (inactive).
As to `OC1CCCN(Cc2ccccc2)C1` (stereo not drawn), the growth is 102% (inactive) in the assay with HT29 colon (10 µM unless noted); 113% (inactive) with SNB-75 CNS (10 µM unless noted); 92.2% (inactive) with SNB-19 CNS; 97.4% (inactive) with PC-3 prostate (10 µM unless noted); 102% (inactive) in the assay with SK-MEL-5 melanoma (10 µM unless noted); 91.1% (inactive) in the assay with UACC-62 melanoma (10 µM unless noted). Also, the growth was 96.5% (inactive) in the assay on LOX IMVI melanoma (10 µM unless noted); 108% (inactive) in the assay with SK-MEL-28 melanoma; 115% (inactive) in the assay on SK-MEL-2 melanoma; 116% (inactive) with EKVX NSCLC; 98.5% (inactive) in the assay with SN12C renal (10 µM unless noted); 88.5% (inactive) with UO-31 renal (10 µM unless noted). Also, the growth in the assay with TK-10 renal (10 µM unless noted) was 97.4% (inactive); in the assay on ACHN renal (10 µM unless noted), 106% (inactive); in the assay with CAKI-1 renal (10 µM unless noted), 105% (inactive); with A498 renal (10 µM unless noted), 96.2% (inactive); with CCRF-CEM leukemia (10 µM unless noted), 98.4% (inactive); with MOLT-4 leukemia (10 µM unless noted) it was 92.5% (inactive).
In the case of `O=c1[nH]c(=O)c2[nH]c(=O)[nH]c2[nH]1`, the growth is 105% (inactive) with HT29 colon (10 µM unless noted); 89.8% (inactive) in the assay with SNB-75 CNS (10 µM unless noted); 103% (inactive) with SNB-19 CNS; 101% (inactive) with U251 CNS (10 µM unless noted); 96.2% (inactive) in the assay with PC-3 prostate (10 µM unless noted); 100% (inactive) in the assay on SK-MEL-5 melanoma (10 µM unless noted). The growth in the assay with UACC-62 melanoma (10 µM unless noted) was 99.8% (inactive); with LOX IMVI melanoma (10 µM unless noted), 102% (inactive); with SK-MEL-28 melanoma, 98.9% (inactive); in the assay with SK-MEL-2 melanoma, 137% (inactive); in the assay with EKVX NSCLC, 88.6% (inactive); with SN12C renal (10 µM unless noted), 99.7% (inactive). Besides, the growth in the assay with UO-31 renal (10 µM unless noted) was 85.7% (inactive); in the assay with TK-10 renal (10 µM unless noted) it was 92.1% (inactive); with ACHN renal (10 µM unless noted), 101% (inactive); in the assay with CAKI-1 renal (10 µM unless noted) it was 101% (inactive); in the assay on A498 renal (10 µM unless noted) it was 73.9% (inactive); with CCRF-CEM leukemia (10 µM unless noted), 114% (inactive). For the same compound, the growth in the assay on MOLT-4 leukemia (10 µM unless noted) is 113% (inactive).
Consider `S=c1nc[nH]c2nc[nH]c12`, for which the growth was 41.7% (inactive) in the assay with HT29 colon (10 µM); 14.3% (inactive) with HT29 colon (50 µM); 55.9% (inactive) in the assay with SNB-75 CNS (10 µM); 43.7% (inactive) in the assay with SNB-75 CNS (50 µM); 51.5% (inactive) in the assay with U251 CNS (10 µM); 36.8% (inactive) with U251 CNS (50 µM). Besides, the growth in the assay on PC-3 prostate (10 µM) is 53.5% (inactive); with PC-3 prostate (50 µM), 43.2% (inactive); with SK-MEL-5 melanoma (10 µM), 61.8% (inactive); with SK-MEL-5 melanoma (50 µM) it was 12.8% (inactive); in the assay on UACC-62 melanoma (10 µM), 15.8% (inactive); in the assay on UACC-62 melanoma (50 µM), 19.8% (inactive). Further, the growth with UACC-62 melanoma (750 µM) was 15.6% (inactive) and 1.72% (active); in the assay on LOX IMVI melanoma (10 µM), 9.56% (active); in the assay on LOX IMVI melanoma (50 µM), 6.96% (active); with SK-MEL-2 melanoma, 54.6% [50 µM] (inactive); with SN12C renal (10 µM), 69.5% (inactive); with SN12C renal (50 µM), 31.5% (inactive). Further, the growth with UO-31 renal (10 µM) is 34% (inactive); with UO-31 renal (50 µM), 36.2% (inactive); with TK-10 renal (10 µM), 33.1% (inactive); in the assay on TK-10 renal (750 µM), 15.9% (inactive) and -6.1% (active); in the assay with ACHN renal (10 µM) it was 50% (inactive); in the assay on ACHN renal (50 µM), 20.5% (inactive). The growth is 7.07% (active) with CAKI-1 renal (10 µM); 21% (inactive) in the assay on CAKI-1 renal (50 µM); 71.1% (inactive) in the assay on A498 renal (10 µM); 47.5% (inactive) with A498 renal (50 µM); 13% (inactive) in the assay with CCRF-CEM leukemia (10 µM); 16.8% (inactive) with CCRF-CEM leukemia (50 µM). Moreover, the growth with MOLT-4 leukemia (10 µM) is 10.6% (inactive); in the assay with MOLT-4 leukemia (50 µM), 13.3% (inactive).
